Results taken from PubChem BioAssay (NCATS).
Inconclusive results are not listed. Entries that show only a call come without a potency. The source made the active and inactive calls. Calls come from the whole dose curve; as a rule, active = well fitted cell-killing curve with a large enough effect; inconclusive = small, poorly fitted or top-dose-only effect, or effect the other way; inactive = no such curve, though single readings can be large or run the other way.

assay: Quantitative highthroughput screen to assess conditional lethalithy of NOMO1 cells grown in Human Plasma-Like Medium with dialyzed fetal bovine serum (HPLM+ds) (AID 1963878); conditions: NOMO1 AML cells in HPLM+ds, CellTiter-Glo viability, 48 h; series mostly up to 45.8 µM; note: nearly all actives have a fitted effect of over 35% in size
Description: Assay Provider: Jason Cantor Ph.D.
Department of Biochemistry
University of Wisconsin-Madison, Madison, WI, USA
Chemical screening studies have identified drug sensitivities across hundreds of cancer cell lines but most putative therapeutics fail to translate. Discovery and development of drug candidates in models that more accurately reflect nutrient levels in human blood is a major challenge. Here we performed high-throughput screens in conventional versus Human Plasma-Like Medium (HPLM) to identify compounds that were "missed" when screening using the artificial culture condition. Sets of conditional anticancer compounds spanned phases of clinical development and included non-oncology drugs were assessed. […] We also traced conditional phenotypes for several chemotherapeutics to availability of HPLM-specific metabolites and confirmed others for compounds whose reported targets are encoded by nonessential genes. Our findings establish generalizable strategies for exploiting conditional lethality in HPLM to reveal therapeutic candidates and mechanisms of action in cancer cells.
Described herein are the results of each viability screens against three cell lines: NOMO1 (an acute myeloid leukemia cell line); P12-Ichikawa (a T-cell acute lymphoblastic leukemia); and SEM (a B-cell ALL). Each assay was screened using 3 different cell culture media: homemade human plasma-Like medium with 10% dialyzed fetal bovine serum (HPLM+ds); RPMI1640 with 10% untreated FBS and 5mM glucose (RPMI+s); and RPMI1640 with 10% dialyzed fetal bovine serum and 5 mM glucose (RPMI+ds).
PROTOCOL TABLE (as described by Inglese J, Shamu CE and Guy RK. 2007)
SEQUENCE No. (e.g., 1, 2, 3, etc.); […] (e.g., Cells, Incubation, Reagent, etc.); VALUE and DESCRIPTION.
1; Cells; 5 uL; white, solid bottom 1536-well Greiner assay plate.
2; Compounds; 23 nL; Kalypsis pin tool (Wako USA) equipped with a 1536-well pin head to transfer to the assay plates.
3; Incubation; 48 hours; 37C incubation.
4; Reagent; 3 uL; CellTiter Glo (Promega).
5; Incubation; 5 min, room temperature
6; Detection; Luminescence, Viewlux PerkinElmer.
NOTES (numbers refer to Sequence numbers above)
1. Briefly, 5 ul of cell reagent was dispensed using a Multidrop Combi Dispenser. The NOMO1 and SEM cells were plated at 500 cells/well and the P12-Ichikawa line at 1000 cells/well.
2. After seeding the cells, 23 nL of MIPE 4.1 library compounds (in DMSO) were added to each plate using a Kalypsys 1536 Pintool dispenser. Bortezomib at final concentration of […] and DMSO were added to each plate as positive and negative controls respectively. For each screen, MIPE 4.1 compounds were added over an eleven-point concentration range […] in 3-fold dilutions.
3. Each plate was covered with a stainless steel gasketed lid to prevent evaporation and incubated for 48 hour at 37C, 95% relative humidity, and 5% CO2.
4-5. Three microliter CellTilter-GloTM luminescent substrate mix (Promega) reagent was added to the assay plate and incubated at room temperature for 5 min.
6. The luminescence signal was measured using a ViewLux (PerkinElmer) multiplate reader with a 2 second exposure time per plate. Data for each compound were normalized as percent viability such that measurements for DMSO and the empty well controls in each plate were defined as 100% and 0%, respectively.
Potency is the fitted concentration of half-maximal effect.

Compound | Potency
CC(C)C[C@H](CN)CC(=O)O | inactive
NCC1(CC(=O)O)CCCCC1 | inactive
O=C(O)C(=O)c1cn(Cc2ccccc2)c2ccc(-c3ccc(OC(F)(F)F)cc3)cc12 | inactive
CC[C@H]1C=CC=CC[C@@H](C)[C@H](O)[C@@](C)(O)C(=O)[C@@H](C)[C@H](O)[C@@H](C)C(=O)[C@@H](C)[C@H](O)[C@@H](C)C=CC(=O)O[C@@H]2[C@@H](C)[C@H](CC1)O[C@]1(CC[C@H](C)[C@H](C[C@@H](C)O)O1)[C@H]2C | 2.64 µM (active)
Cc1[nH]nc2ccc(-c3cncc(OC[C@@H](N)Cc4c[nH]c5ccccc45)c3)cc12 | 0.526 µM (active)
O=C(O)CNC(=O)c1c(O)c2ccccc2n(Cc2ccccc2)c1=O | inactive
CNC(=O)c1ccc(N2C(=S)N(c3ccc(C#N)c(C(F)(F)F)c3)C(=O)C23CCC3)cc1F | inactive
COc1ccc2c(c1)CN(C)CC2c1ccc(Cl)c(Cl)c1 (stereo not given) | 3.32 µM (active)
CC(=O)Nc1ccc(OC[C@](C)(O)C(=O)Nc2ccc([N+](=O)[O-])c(C(F)(F)F)c2)cc1 | inactive
CC(C)CC(N(C)C)C1(c2ccc(Cl)cc2)CCC1 (stereo not given) | inactive
COc1cc(OC)c(OC)cc1C=O | inactive
C=C[C@@H]1CN2CCC1C[C@@H]2[C@@H](O)c1ccnc2ccccc12 (stereo not given in full) | inactive
Cc1cc(SCc2sc(-c3ccc(C(F)(F)F)c(F)c3)nc2C)ccc1OCC(=O)O | inactive
O=C1CC[C@@]2(O)[C@H]3Cc4ccc(O)c5c4[C@@]2(CCN3CC2CC2)[C@H]1O5 | 9.35 µM (active)
CC(C)(O)C=CC(=O)[C@](C)(O)[C@H]1[C@H](O)C[C@]2(C)[C@@H]3CC=C4[C@@H](C=C(O)C(=O)C4(C)C)[C@]3(C)C(=O)C[C@@]12C | 0.209 µM (active)
C[C@]12CCC(=O)C(O)=C1CC[C@@H]1[C@H]3CCC(=O)[C@@]3(C)CC[C@@H]12 | inactive
N=c1c2c(-c3ccccc3)c(-c3ccccc3)n(Cc3ccccc3)c2ncn1C1CCC(O)CC1 (stereo not given) | 16.6 µM (active)
COc1ccc2c(c1OC)CN1CCc3cc4c(cc3C1C2)OCO4 (stereo not given) | 1.48 µM (active)
CCOC(=O)c1cncn1[C@H](C)c1ccccc1 | inactive
O=c1[nH]c2ccccc2n1CCCN1CCC(n2c(=O)[nH]c3cc(Cl)ccc32)CC1 | inactive

Compound | Potency
CN(C)[C@@H]1C(=O)C(C(N)=O)=C(O)[C@@]2(O)C(=O)C3=C(O)c4c(O)cccc4[C@@](C)(O)[C@H]3C[C@@H]12 | inactive
Fc1ccc(C(OCCN2CCN(CCCc3ccccc3)CC2)c2ccc(F)cc2)cc1 | 20.9 µM (active)
CN(C)CCc1ccc(O)cc1 | inactive
CC(C)(C)[C@]1(O)C[C@@H]2OC(=O)C[C@@]23C(=O)O[C@@H]2OC(=O)[C@H](O)C213 (stereo not given in full) | inactive
COc1ccc2c(c[n+](C)c3c4cc5c(cc4ccc23)OCO5)c1OC | 20.9 µM (active)
C[C@]12CC[C@H](O)CC1=CC[C@H]1[C@H]3CCC(=O)[C@@]3(C)CC[C@@H]12 | inactive
CC(N[C@H]1C[C@H]1c1ccccc1)c1ccc2c(c1)OCCO2 (stereo not given in full) | inactive
CCc1c(C(=O)C(N)=O)c2c(OCC(=O)O)cccc2n1Cc1ccccc1 | inactive
CC=C(C)C(=O)O[C@H]1C(C)=C2[C@@H]3OC(=O)[C@@](C)(O)[C@@]3(O)[C@@H](OC(=O)CCC)C[C@](C)(OC(C)=O)[C@@H]2[C@@H]1OC(=O)CCCCCCC | 0.0662 µM (active)
O=C(O)c1nn(Cc2ccc(Cl)cc2Cl)c2ccccc12 | inactive
O=P1(N(CCCl)CCCl)NCCCO1 (stereo not given) | inactive
C[C@H]([C@H](O)CCC(C)(C)O)[C@H]1CC[C@@]2(O)C3=CC(=O)[C@@H]4C[C@@H](O)[C@@H](O)C[C@]4(C)[C@@H]3CC[C@]12C | inactive
Cn1c(CCCC(=O)O)nc2cc(N(CCCl)CCCl)ccc21 | inactive
COc1ccc(C(=O)c2c(C)n(CCN3CCOCC3)c3ccccc23)cc1 | inactive
C[C@@H]1CC[C@H]2[C@@H](C)C(=O)O[C@@H]3O[C@@]4(C)CC[C@H]1[C@]32OO4 | inactive
N[C@@H](Cc1ccc(N(CCCl)CCCl)cc1)C(=O)O | 7.43 µM (active)
C[C@](O)(COc1ccc(C#N)cc1)C(=O)Nc1ccc(C#N)c(C(F)(F)F)c1 | inactive
CC1=NN=C(c2ccc(N)cc2)c2cc3c(cc2C1)OCO3 | inactive
CC1(N2CCC(n3c([C@@H]4CCCNC4)nc4ccccc43)CC2)CCCCCCC1 | 13.2 µM (active)
COC1(CS(=O)c2ccccc2)CCN(CCc2c[nH]c3ccc(F)cc23)CC1 (stereo not given) | 26.4 µM (active)
